PubChem BioAssay AID623911 (Vanderbilt High Throughput Screening Facility, 2012)
About 770 (37%) of roughly 2,100 compounds were called active.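 The calls were made as follows: active = by-eye trace score of 1 for enhancers or -1 for inhibitors, so actives lie on both sides (some results past the limit were not filed as active); inactive = score 0, or 3 fluorescent, or 4 baseline rise.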 Some of the results follow.

The compounds below were run against G protein-activated inward rectifier potassium channel 2 (Homo sapiens) + G protein-activated inward rectifier potassium channel 1 (Homo sapiens) (UniProt P48051+P48549) (assay: GIRK1/2 thallium flux modulators, retest, confirmation, cell-based, HEK293 rmGlu8/hGIRK1/2, FluoZin-2 (AID 623911)). Details: HEK293 rmGlu8/hGIRK1/2, thallium flux FluoZin-2; actives lie on both sides; glutamate co-added at its EC20 level.
Chain of G protein-activated inward rectifier potassium channel 2 (Homo sapiens) + G protein-activated inward rectifier potassium channel 1 (Homo sapiens) (P48051 whole entry, looked up): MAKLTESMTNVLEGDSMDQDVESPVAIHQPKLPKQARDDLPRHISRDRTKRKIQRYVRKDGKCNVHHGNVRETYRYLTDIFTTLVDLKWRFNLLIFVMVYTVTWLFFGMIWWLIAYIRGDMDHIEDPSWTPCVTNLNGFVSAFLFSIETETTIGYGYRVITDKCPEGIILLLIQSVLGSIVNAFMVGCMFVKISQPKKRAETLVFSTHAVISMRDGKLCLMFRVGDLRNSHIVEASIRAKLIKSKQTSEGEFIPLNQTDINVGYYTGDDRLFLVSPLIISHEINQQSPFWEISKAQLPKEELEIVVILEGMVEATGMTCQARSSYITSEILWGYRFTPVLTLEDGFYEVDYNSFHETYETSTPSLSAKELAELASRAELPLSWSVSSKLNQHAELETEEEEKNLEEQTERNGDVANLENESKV
Chain of G protein-activated inward rectifier potassium channel 2 (Homo sapiens) + G protein-activated inward rectifier potassium channel 1 (Homo sapiens) (P48549 whole entry, looked up): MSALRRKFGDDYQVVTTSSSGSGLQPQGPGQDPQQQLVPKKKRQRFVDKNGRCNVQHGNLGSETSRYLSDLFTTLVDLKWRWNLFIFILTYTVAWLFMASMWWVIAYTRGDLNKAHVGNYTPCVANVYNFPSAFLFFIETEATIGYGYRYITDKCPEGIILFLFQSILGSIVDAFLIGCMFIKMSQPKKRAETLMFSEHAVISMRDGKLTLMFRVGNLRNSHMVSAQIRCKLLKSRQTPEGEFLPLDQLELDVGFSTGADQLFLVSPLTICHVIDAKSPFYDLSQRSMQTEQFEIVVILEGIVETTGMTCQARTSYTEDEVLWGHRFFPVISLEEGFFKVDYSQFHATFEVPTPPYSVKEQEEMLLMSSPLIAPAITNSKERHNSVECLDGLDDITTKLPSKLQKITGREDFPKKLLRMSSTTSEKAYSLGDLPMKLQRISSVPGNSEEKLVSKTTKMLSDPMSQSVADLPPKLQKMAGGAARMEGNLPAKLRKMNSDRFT

Compound	manual score
CCC1CCCCN1C(=S)NC(=O)c1ccc([N+](=O)[O-])cc1 (stereo not drawn)	1 (active)
COc1ccccc1N1CCN(C(=O)CCn2c(=O)[nH]c3ccsc3c2=O)CC1	0 (inactive)
CCSc1nc(-c2ccccc2)c(C#N)c(=O)[nH]1	0 (inactive)
CC(=O)c1cccc(NC(=S)NC(=O)c2cccc(C)c2)c1	0 (inactive)
Cc1ccc(C)c(NC(=S)NNC(=O)c2csc3c2CCC(C)C3)c1 (stereo not drawn)	1 (active)
CCOC(=O)Cc1csc(NC(=S)NC(=O)C(C)(C)C)n1	1 (active)
O=C1c2ccccc2NC(c2ccc(-c3cccc(Cl)c3)o2)N1O (stereo not drawn)	0.5 (inactive)
Cc1ccc(NCC(=O)Nc2cccc(S(=O)(=O)N(C)C)c2)c(Cl)c1	0 (inactive)
COc1ccccc1/C=C/C=N\N1CCN(Cc2ccccc2Cl)CC1	0 (inactive)
O=C(NCCN1CCN(C(=O)Nc2ccccc2)CC1)Nc1ccccc1	0 (inactive)
Oc1[nH]c2ccccc2c1N=NC(=S)NCCc1ccccc1	0 (inactive)
CCN(CC)c1cnn(C/C(=N\OC)c2ccc(Cl)cc2)c(=O)c1Br	-1 (active)
O=C(Nc1nnc(-c2cccs2)o1)c1cccc(C(F)(F)F)c1	1 (active)
CCN1CCN(C(=O)c2ccc3c(=O)n(C4CCCC4)c(=S)[nH]c3c2)CC1	0 (inactive)
CC(Cc1cccs1)NC(=O)Nc1ccc(Cl)cc1 (stereo not drawn)	0.5 (inactive)
Cc1ccc(C(=O)NNC(=S)NC(=O)c2ccc(Cl)cc2)cc1	1 (active)
COc1cc(-c2nnc(CSc3nc4ccccc4s3)o2)cc(OC)c1OC	-0.5 (inactive)
O=C(CC(O)(C(F)(F)F)C(F)(F)F)Nc1ccc(Cl)c(Cl)c1	0 (inactive)
COc1cc(C(=O)NC2CC3CCCC(C2)N3CC(=O)Nc2ccccc2)cc(OC)c1OC (stereo not drawn)	-1 (active)
Cc1c(C(=O)O)sc2nc3n(c(=O)c12)CCC(C)CC3 (stereo not drawn)	0 (inactive)
CCn1c(=O)c(C(=O)NCCCO)c(O)c2ccccc21	0 (inactive)
O=C(NC(=S)N1CCN(c2ccc(F)cc2)CC1)C12CC3CC(CC(C3)C1)C2	0 (inactive)
COc1cccc(C(=O)NC(=S)Nc2ccc([N+](=O)[O-])cc2C)c1	0 (inactive)
O=C(NC(=S)Nc1ccccn1)c1ccco1	1 (active)
COCc1nnc(NC(=O)C(C)C)s1	0 (inactive)
O=C(Nc1ccccc1)c1ccccc1NS(=O)(=O)c1ccc(Cl)s1	-1 (active)
O=C(NC(=S)N1CCN(c2c(Cl)cccc2[N+](=O)[O-])CC1)c1cccs1	1 (active)
CCCC(=O)Nc1ccc(NC(=O)C2CC2)cn1	0 (inactive)
